# Vaccinia mCherry: vaccinia inhibition (mCherry reporter). Potency, µM (titrated, usually from 36.5 µM), inactives show at the highest dose activity change, negative = inhibition, usual class: inhibitors. Vaccinia virus mCherry reporter infection, fluorescence. hit rate 0.63% among 310,000; calls by dose curve; tested in A549 cells; further: nearly all actives have a fitted effect of over 35% in size
# AmpC detergent: AmpC beta-lactamase inhibition with detergent present. AmpC hydrolysis of nitrocefin, absorbance 480 nm, 0.01% Triton. AID 485294. Potency, µM (series often up to 114 µM), without a hit: at the highest dose activity change, negative = inhibition, usual class: inhibitors. hit rate 0.041% among 370,000. P00811;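 further: 0% = no-compound wells and -100% = no-enzyme wells; nearly all actives have a fitted effect of over 25% in size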
# Target sequence (P00811 whole entry, looked up): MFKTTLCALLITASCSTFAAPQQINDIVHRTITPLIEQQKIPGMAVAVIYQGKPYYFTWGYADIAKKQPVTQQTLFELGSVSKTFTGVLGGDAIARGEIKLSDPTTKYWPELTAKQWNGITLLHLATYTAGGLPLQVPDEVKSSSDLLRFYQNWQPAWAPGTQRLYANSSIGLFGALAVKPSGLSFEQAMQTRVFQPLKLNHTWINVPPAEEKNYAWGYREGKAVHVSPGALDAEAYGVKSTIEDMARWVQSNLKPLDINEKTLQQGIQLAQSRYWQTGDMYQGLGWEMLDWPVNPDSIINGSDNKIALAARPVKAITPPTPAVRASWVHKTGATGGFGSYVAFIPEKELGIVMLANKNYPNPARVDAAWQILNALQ
#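 AmpC (5.3 nM in the dispensed reagent) in 20 mM phosphate pH 7.0 with 0.01% (detergent screen) or 0.0001% Triton X-100 was preincubated with compounds for 15 min at room temperature. Nitrocefin was then added from an 800 uM solution, and hydrolysis was followed at 480 nm.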
# Vaccinia Venus: inhibitors of vaccinia virus (Venus reporter). Potency, µM (series often up to 36.5 µM), for the others: at the highest dose activity change, negative = inhibition, actives largely listed as inhibitors. hit rate 0.46% among 330,000. AID 720580. Vaccinia virus Venus reporter expression, fluorescence; calls by dose curve; tested in A549 cells; further: nearly all actives have a fitted effect of over 30% in size
# AmpC no deterg: AmpC beta-lactamase inhibition without detergent | AID 485341 | Potency, µM (doses to about 57.1 µM), inactives show at the top dose activity change, negative = inhibition, hits mostly inhibitors | hit rate 0.52% among 330,000 | P00811 | AmpC nitrocefin hydrolysis, absorbance 480 nm, 0.0001% Triton;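 further: plate controls were no compound for no effect and no enzyme for full effect; nearly all actives have a fitted effect of over 20% in size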
#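 AmpC (5.3 nM in the dispensed reagent) in 20 mM phosphate pH 7.0 with 0.01% (detergent screen) or 0.0001% Triton X-100 was preincubated with compounds for 15 min at room temperature. Nitrocefin was then added from an 800 uM solution, and hydrolysis was followed at 480 nm.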
# * hit, by the source's call; i = inactive; ? = inconclusive; nt = no result given; [ ] = another dose, or the depositor's remark. Shown are actives, neighbours in structure and some others; about 1.1% of the full set was active somewhere. Unless noted, the call rests on the fitted dose curve; in most records, active means well fitted curve in the direction sought with a large enough effect; inconclusive means small, poorly fitted or top-dose-only effect, or another doubt; inactive means no such curve, though single readings can be large; an effect the other way counts as inactive or inconclusive. Unless noted, on the % scale 0 is the no-effect control and ±100 the full control effect; potency means the concentration at half of the fitted maximal effect.
SMILES,Vaccinia mCherry,AmpC detergent,Vaccinia Venus,AmpC no deterg
O=S(=O)(c1ccc2c(c1)OCO2)N1CCN(c2nc(-c3cccs3)nc3ccccc23)CC1,i,nt,-18.5%,nt
Cc1ccc(/C=N/Nc2ccc(C(=O)O)cc2)o1,nt,6.6%,nt,-12.6%
COC(=O)[C@@H]1CCCN1Cc1ccc2c(c1)CN(Cc1cc(OC)c3c(c1)OCO3)CCO2,-8.7%,nt,-7.5%,nt
Cc1ccccc1Nc1n[nH]c(=S)s1,-1.9%,nt,-5.5%,nt
Nc1nc(N)c(-c2cccc(C(F)(F)F)c2)c(Cc2cccc(C(F)(F)F)c2)n1,4.47µM*,nt,3.98µM*,nt
CC(C)(C)c1nnc(N/N=C/c2ccccc2O)n(N)c1=O,2.82µM*,2.6%,?,-38.0%
Cc1ccccc1C(=O)/C(C#N)=N/Nc1c(C)n(C)n(-c2ccccc2)c1=O,?,?,?,-10.5%
C[C@]12c3[nH]c4ccc(Cl)cc4c3CCN1C(=O)[C@@H](CC(=O)NCCCn1ccnc1)C[C@@H]2C(=O)N1CCCCC1,i,nt,-14.6%,239.5%
OCC1OC(n2cnc3ncccc32)C(O)C1O (stereo not drawn),6.8%,nt,4.9%,nt
COc1ccccc1Nc1ccc(NC(=O)c2cccc([N+](=O)[O-])c2C)cc1,nt,0.9%,nt,3.16µM*
Cn1c(/C=C/c2ccc([N+](=O)[O-])o2)nc2ccccc2c1=O,4.47µM*,2.1%,?,-20.5%
Cc1[nH]c(-c2ccc(F)cc2)cc1C(=O)N1CCN(c2ccccc2)CC1,nt,?,nt,100.4%
COc1ccc2c(c1)OC(C)CN(CCC(=O)NCC1OCCc3ccccc31)C2 (stereo not drawn),-15.4%,nt,-7.2%,nt
O=C(O)C/C(=C\c1cccc(NC(=O)c2ccccc2Cl)c1)c1nc2ccccc2s1,nt,-3.4%,nt,15.8µM*
COc1ccc(N2CCC(CNC(=O)Nc3ccc(OC)cc3OC)C2)cc1 (stereo not drawn),-15.7%,1.0%,10µM*,3.0%
CC(C)=CCc1c(O)c(CC=C(C)C)c2c(c1O)C(=O)CC(c1ccc(O)cc1)O2 (stereo not drawn),2.9%,14.4%,1.3%,14.1µM*
O=C(CC1C[C@H](C(=O)N2CCOCC2)[C@@]2(CCC3CCCC3)c3[nH]c4ccccc4c3CCN2C1=O)NCc1cccc(C(F)(F)F)c1 (stereo partly drawn),10µM*,nt,10µM*,nt
Cn1c(/C=C/c2ccc(Br)cc2)c([N+](=O)[O-])c(=O)n(C)c1=O,12.6µM*,-0.2%,?,-0.2%
O=C(Nc1cnc2sccn2c1=O)c1ccc(Cl)cc1Cl,nt,-2.7%,nt,-12.2%
O=S1(=O)C=C(Sc2nnc(-c3ccccc3)o2)c2ccccc21,nt,?,nt,-25.5%
CC1CN(CCC(=O)N2CCCC(C(=O)c3nccn3C)C2)Cc2cc(Cl)ccc2O1 (stereo not drawn),-17.0%,nt,-5.7%,nt
COc1ccc(CCNc2ncnc3sc(C(=O)N(C)C)c(C)c23)cc1OC,-8.3%,nt,-2.5%,nt
Cn1cc(CN2CCC(C(=O)NC(c3ccc(-c4ccccc4)cc3)c3cnccn3)CC2)c2ccccc21 (stereo not drawn),?,nt,11.2µM*,nt
COc1ccc(C(=O)Nc2ccccc2)cc1NC(=O)c1ccc([N+](=O)[O-])cc1,i,-8.7%,-23.5%,17.8µM*
COc1cc2c(NC3CCN(C)CC3)nc(N3CCCN(C)CC3)nc2cc1OCCCCC(N)=O,-18.4%,nt,-14.5%,nt
SMILES,Vaccinia mCherry,AmpC detergent,Vaccinia Venus,AmpC no deterg
CCC1CN(CC(=O)NCc2n[nH]c3c2CCCCC3)Cc2cc(OC)ccc2O1 (stereo not drawn),-9.3%,nt,-8.8%,nt
N#C/C(=C\c1ccc(-c2ccc(Br)cc2)o1)C(=O)NCCc1c[nH]c2ccccc12,?,-13.9%,-11.9%,8.91µM*
CN(C)C(=O)CCc1ccc2c3c([nH]c2c1)[C@]1(CCC2CCCC2)[C@@H](C(=O)N2CCOCC2)C[C@H](CC(=O)NCc2cccc(C(F)(F)F)c2)C(=O)N1CC3,-24.0%,nt,?,20.4%
COc1cccc(C2(CC(=O)N3CCN(c4nonc4C)CC3)CC(=O)N(C3CCCC3)C2=O)c1 (stereo not drawn),-3.0%,nt,-15.0%,nt
Cn1cc(S(=O)(=O)N2CCN(c3ccccc3)CC2)c(=O)n(C)c1=O,i,-14.4%,-8.6%,39.8µM*
COCCCN(C(=S)NC(=O)C(C)(C)C)c1c(N)n(Cc2ccccc2)c(=O)[nH]c1=O,i[7.34 µM],9.7%,0.0%[7.34 µM],-14.7%
COc1ccc(/C=C2/C(=O)N(c3nc4ccccc4s3)N=C2CSc2ccc(Cl)cc2)cc1,-9.2%,-11.8%,-11.0%,15.8µM*
COC(=O)C1(C)Nc2ccccc2C(=O)N1c1ccccc1C (stereo not drawn),4.3%,?,1.4%,1µM*
Cc1ccc2c(c1)c(N=NC(N)=S)c(O)n2Cc1ccccc1,0.891µM*,?,1µM*,-17.8%
Nc1c(Br)cc(/C=C2\C=Cc3ccccc32)cc1Br,-18.0%,nt,-14.1%,nt
Cc1ccc(CN2CCOc3ccc(CN4CCC(Oc5cccnc5)CC4)cc3C2)o1,-10.1%,nt,-7.7%,nt
CCNC(=O)c1sc2ncnc(NCCCN3CCOCC3)c2c1C,0.1%,nt,14.4%,nt
Cc1nc2ccc(Cl)cc2c(-c2ccccc2)c1C(=O)N(C)C,nt,0.7%,nt,94.9%
CC1=C(C(=O)NCc2ccccn2)C2(CCC(C)CC2)OC1=O (stereo not drawn),-8.9%,?,5.5%,2.82µM*
O=C(COc1ccc(Br)cc1)N1CCN(Cc2c[nH]c3ccccc23)CC1,14.1µM*,?,?,88.5%
COc1ccc2c(c1)-c1nc(-n3ncc(C(=O)N(C)CC4CCCN(C)C4)c3C3CC3)ncc1CC2 (stereo not drawn),-11.6%,nt,-3.2%,nt
Cc1ccccc1NS(=O)(=O)c1cc(C(=O)NCCSC2CCCCC2)ccc1C,-16.8%,-3.0%,-13.1%,1.26µM*
CC1Cc2nc(SCC(=O)N3CCN(c4ccccc4)CC3)n(C)c(=O)c2S1 (stereo not drawn),-2.6%,?,6.9%,1.58µM*
Cc1ccc(NC(=O)c2noc3c2CCc2ccccc2-3)cc1,-8.2%,2.0%,-4.3%,-26.1%
CCOc1ccccc1NC(=O)CC1Nc2ccccc2NC1=O (stereo not drawn),nt,9.1%,?,-28.9%
